Among all 39,000 compounds or so, about 3,300 (8.5%) were called active. Many of the other results were omitted from the sample, so actives are more common in it than they were.
tested on: HepG2; assay: cytotoxicity call (relative viability < 0.9); settings: 10 µM

SMILES | cytotoxicity call
COc1ccc(C#Cc2ccc3c(c2)[C@]2(C(=O)N3)[C@H](c3ccccc3OCCO)N3[C@H](c4ccccc4)[C@H](c4ccccc4)OC(=O)[C@H]3[C@@H]2C(=O)N2CCc3cc(OC)c(OC)cc3C2)cc1 | inactive
Cc1ccc(S(=O)(=O)Nc2ccc3c(c2)CC(=O)N([C@H](C)CO)C[C@H](C)[C@H](CN(C)Cc2ccc(C(F)(F)F)cc2)O3)cc1 | active
CC(C)Oc1ccc(Cl)cc1CN | inactive
Cc1noc(C)c1S(=O)(=O)Nc1cccc2c1O[C@H](CN(C)Cc1ccc(C(=O)O)cc1)[C@H](C)CN([C@@H](C)CO)C2=O | inactive
C[C@@H]1CN([C@H](C)CO)C(=O)c2cc(NS(=O)(=O)c3cn(C)cn3)ccc2O[C@H]1CN(C)S(=O)(=O)c1cccs1 | inactive
Cc1noc(C)c1NC(=O)N(C)C[C@H]1Oc2ccc(NS(=O)(=O)c3cn(C)cn3)cc2CC(=O)N([C@H](C)CO)C[C@@H]1C | inactive
C[C@@H]1CCCCO[C@@H](CN(C)Cc2ccc(C(=O)O)cc2)[C@H](C)CN([C@H](C)CO)C(=O)c2cc(NC(=O)Nc3ccc(C(F)(F)F)cc3)ccc2O1 | inactive
CC[C@H](C)[C@@H]([C@@H](CC(=O)N1CCC[C@H]1[C@H](OC)[C@@H](C)C(=O)N[C@@H](Cc1ccccc1)c1nccs1)OC)N(C)C(=O)[C@@H](NC(=O)[C@H](C(C)C)N(C)C)C(C)C | active
COCC(=O)N(C)C[C@@H]1Oc2cc(C#C[C@H](C)O)ccc2S(=O)(=O)N([C@H](C)CO)C[C@@H]1C | inactive
Cc1noc(C)c1NC(=O)Nc1ccc2c(c1)C(=O)N([C@H](C)CO)C[C@H](C)[C@@H](CN(C)Cc1ccccc1)OCCCC[C@H](C)O2 | inactive
O=C(Cc1ccccn1)NCC[C@H]1CC[C@@H](NC(=O)CN2CCOCC2)[C@H](CO)O1 | inactive
O=C1c2c(O)ccc(O)c2C(=O)c2c(NCCNCCO)ccc(NCCNCCO)c21 | active
COc1ccc(NC(=O)Nc2ccc3c(c2)C(=O)N([C@H](C)CO)C[C@H](C)[C@H](CN(C)Cc2ccc(Cl)c(Cl)c2)O3)cc1 | active
COc1ccc(S(=O)(=O)Nc2ccc3c(c2)C(=O)N([C@H](C)CO)C[C@@H](C)[C@H](CN(C)C(=O)Nc2ccc(C(F)(F)F)cc2)OCCCC[C@@H](C)O3)cc1 | inactive
C[C@@H]1CN([C@H](C)CO)C(=O)c2cc(NC(=O)Nc3cccc4ccccc34)ccc2O[C@H]1CN(C)Cc1ccc(C(F)(F)F)cc1 | inactive
CCc1nc2ccc(C(=O)N3CCN(C(=O)c4ccco4)CC3)cn2c1N(C)C(=O)COc1ccccc1 | inactive
